This is part of a sample that, as a whole, favours compounds with a hit. Of some 83,000 tested, about 20% had one in any assay.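 Interpretation: 100, growth as untreated; towards 0, rising growth inhibition; 0, no net growth; 0 to -100, cell death. Compounds scoring below 10 were considered active.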 A number with no mark means an inactive call. The source made the active and inactive calls.

Growth data for 33 compounds are collected here from PubChem BioAssay (NCI).

The subject of one assay is SK-MEL-2 melanoma. Briefly: NCI-60 one-dose screen, 48 h (100 = growth as untreated, 0 = no growth, -100 = all killed). The settings on record: 10 µM unless noted.
Consider `CC1(C)N=C(N)N=C(N)N1c1ccc(CCCCc2ccc(S(=O)(=O)F)cc2)cc1`, for which the growth was 56.1%. Still for that read-out and setting: then `Cc1ccc(C(=O)C2CN(C)CCC2(O)c2ccc(C)cc2)cc1` (stereo not drawn), with 124%. Consider `O=S(=O)(O)c1ccc(-c2ccc([As](=O)(O)O)cc2)cc1`, for which the growth is 101%. The same measure, in the same setting: as for `O=C1NC(=O)C(CN2C(=O)C3(c4ccccc42)[C@H](Cl)C(=O)N3c2ccccc2)C(=O)N1` (stereo partly drawn), the figure is 76.6%; as for `O=[N+]([O-])c1cc([N+](=O)[O-])c(Cl)c(Cl)c1Cl`, -23.8% (active); as for `C=CCC1(CC)C(=O)NC(=S)NC1=O`, 99.3%. As to `C/C(=N/OC(=O)N(C)C)c1ccc(Cl)cc1Cl`, the growth is 88.8%.

Take `CCC[CH2][Sn]([CH2]CCC)([CH2]CCC)[O]C(=O)CC`: the growth was -83.2% (active). Take `O=C(NCc1ccc([N+](=O)[O-])cc1)Nc1ccc(S(=O)(=O)F)cc1`: the growth was 105%. With `n1nc(-c2nonc2-c2nn[nH]n2)n[nH]1`, the growth was 115%.

For the compound `CNC(=O)Oc1ccccc1-c1ccccc1`, the growth is 76.3%. Same read-out and setting: as for `CC1(C)N=C(N)N=C(N)N1c1ccc(OCCCCOc2ccc(S(=O)(=O)F)cc2)c(Cl)c1`, the figure is 38.6%. As for `CCCCOC(=O)c1ccccc1C(=O)O.CCCCOC(=O)c1ccccc1C(=O)O.[Cu+2]`, the growth was 117%. In the case of `O=[N+]([O-])c1ccc2cnn(CSP(=S)(c3ccccc3)c3ccccc3)c2c1`, the growth was 98.2%. Consider `CCN(CC)c1ccc(C=C2C(=O)NC(=S)NC2=O)cc1`, for which the growth is 98.1%. Regarding `Clc1ccc(SSC(Cl)(Cl)Cl)cc1`, the growth was 123%.

`[O]=[Sn]([CH]1CCCCC1)[CH]1CCCCC1`: the growth is -63.2% (active).

With `ClCCN(CCCl)c1nc(Cl)c(C2CC(c3ccccc3)=NN2c2ccccc2)s1` (stereo not drawn), the growth is 93.9%.

For `CC(=O)C1CCC2C3CC=C4CC(OC(=O)Cc5ccc(N(CCCl)CCCl)cc5)CCC4(C)C3CCC12C` (stereo not drawn), the growth was 106%.

For `Cc1ccccc1O`, the growth is 109%.

Regarding `O=[N+]([O-])c1ccccc1N1CCNCC1`, the growth is 106%. Consider `CC(=O)Nc1ccc(C=C2C(=O)NC(=O)NC2=O)cc1`, for which the growth was 109%.

In another assay the test system is EKVX NSCLC. The description is as above. To be noted: 10 µM unless noted.
On to `ClCCN(CCCl)C(c1ccccc1)c1ccc(Cl)cc1` (stereo not drawn), for which the growth is 102%.

Turning to `CCCCn1cc(C(=O)/C(C#N)=C/c2cc3ccccc3nc2Cl)c2cc(OC)ccc21`, the growth was 93.9%. Take `CCCCNCCc1ccccn1`: the growth is 120%. For the compound `C[C@]12CC[C@@H]3C4=C(CC[C@H]3[C@@H]1CC[C@@H]2O)CC(=O)CC4`, the growth is 72%. `NC(Cc1ccc2c(c1)OCO2)c1ccc2c(c1)OCO2` (stereo not drawn): the growth was 126%. On to `COc1ccc(-c2ccc(OC)c(OC)c2OC)cc1`, for which the growth was 52.4%. With `CC[C@@]1(C2O[C@@H](C3O[C@@](O)(CC)[C@H](C)C[C@@H]3C)C[C@@H]2C)CC[C@H]([C@]2(C)CCC3(C[C@H](O)[C@@H](C)[C@@H]([C@H](C)[C@@H](OC)[C@H](C)C(=O)O)O3)O2)O1` (stereo partly drawn), the growth was 26.1%. The same measure, in the same setting: then `COc1ccc(C2=NN(c3ccccc3)C(c3sc(N(CCCl)CCCl)nc3Cl)C2)cc1` (stereo not drawn), with 86%. Consider `N#CC1c2ccccc2C=CN1C(=O)c1ccc(N(CCCl)CCCl)cc1` (stereo not drawn), for which the growth is 86.8%. `CSc1ccccc1NP1(=O)OCC(C)([N+](=O)[O-])CO1` (stereo not drawn): the growth is 97.8%.

For `CCC(C)[C@H]1O[C@]2(C=C[C@@H]1C)C[C@@H]1C[C@@H](C/C=C(\C)[C@@H](OC3C[C@H](OC)C(O[C@H]4C[C@H](OC)[C@@H](O)[C@H](C)O4)[C@H](C)O3)[C@@H](C)/C=C/C=C3\CO[C@@H]4[C@H](O)C(C)=C[C@@H](C(=O)O1)[C@]34O)O2` (stereo partly drawn), the growth was 14.6%. On to `Cc1ccc(C(=O)C2CN(C)CCC2(O)c2ccc(C)cc2)cc1` (stereo not drawn), for which the growth was 111%. For `O=S(=O)(O)c1ccc(-c2ccc([As](=O)(O)O)cc2)cc1`, the growth was 101%.

For the compound `O=C1NC(=O)C(CN2C(=O)C3(c4ccccc42)[C@H](Cl)C(=O)N3c2ccccc2)C(=O)N1` (stereo partly drawn), the growth is 79.3%.

For the compound `O=[N+]([O-])c1cc([N+](=O)[O-])c(Cl)c(Cl)c1Cl`, the growth is 67.4%.

Take `C=CCC1(CC)C(=O)NC(=S)NC1=O`: the growth was 105%. Same read-out and setting: then `CCC[CH2][Sn]([CH2]CCC)([CH2]CCC)[O]C(=O)CC`, with -43.9% (active); and `n1nc(-c2nonc2-c2nn[nH]n2)n[nH]1`, with 96.3%. In the case of `CCN(CC)c1ccc(C=C2C(=O)NC(=S)NC2=O)cc1`, the growth was 99.5%.

With `Clc1ccc(SSC(Cl)(Cl)Cl)cc1`, the growth is 108%.

Regarding `[O]=[Sn]([CH]1CCCCC1)[CH]1CCCCC1`, the growth was -24.3% (active). `ClCCN(CCCl)c1nc(Cl)c(C2CC(c3ccccc3)=NN2c2ccccc2)s1` (stereo not drawn): the growth was 89.5%. Regarding `CC(=O)C1CCC2C3CC=C4CC(OC(=O)Cc5ccc(N(CCCl)CCCl)cc5)CCC4(C)C3CCC12C` (stereo not drawn), the growth was 83.1%. On the same count and under the same terms, then `Cc1ccccc1O`, with 111%. In the case of `O=[N+]([O-])c1ccccc1N1CCNCC1`, the growth is 104%. As to `CC(=O)Nc1ccc(C=C2C(=O)NC(=O)NC2=O)cc1`, the growth is 106%.
